Results with a measured potency or affinity are listed apart. The source made the active and inactive calls.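 Rule for the calls: active = cell killing whose fitted half-effect concentration is at most twice the top valid dose tested; inconclusive = flat curve with 30 to 70% killing, or a poor fit; inactive = effect in the rising direction, plus the rest.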
Test: viability loss in A549 lung cells – cell-based, ATP luminescence, cherry-pick, set 2, cytotoxicity control, dose response (AID 1053124)
Conditions: ATP luminescence (CellTiter-Glo), 72 h; series mostly up to 26 µM

SMILES	outcome
Cc1oc(/N=C/c2ccc(F)cc2)c(C#N)c1C	inactive
CCCOc1ccccc1/C=C1\SC(N)=NC1=O	inactive
COc1cccc2c(=O)c3c(cnn3C)n(C)c12	inactive
Cc1cccn2c(=O)c(/C=C(\C#N)C(=O)NC3CCS(=O)(=O)C3)c(N3CCC(C(N)=O)CC3)nc12 (centres undefined)	inactive
Cn1nc(-c2ccc(Cl)cc2)c2cc(C(=O)N3CCN(c4ccccc4)CC3)sc21	inactive
CN1c2ccc(Cl)cc2C(=O)NC1C1CC=CCC1 (centres undefined)	inactive
Cc1cc(CNC(=O)c2ccc3c(c2)OCO3)c2ccccc2n1	inactive
Cc1ccc(S(=O)(=O)Nc2ccc(Nc3ccccc3)cc2)cc1	inactive
CC1CCN(S(=O)(=O)N2CCC(C(=O)NC3CCCC3)CC2)CC1	inactive
Cc1oc(/N=C/c2ccc(O)cc2O)c(C#N)c1C	inactive
CC(=O)c1cc2ccc(O)cc2oc1=O	inactive
CCN(CC)c1ccc2cc(C(N)=O)c(=O)oc2c1	inactive
O=C(COC(=O)c1cc(S(=O)(=O)N2CCCCC2)ccc1N1CCOCC1)c1ccccc1Cl	inactive
Cc1ccc(-c2nc3ccsc3c(=O)[nH]2)cc1	inactive
CCOC(=O)c1cc(-c2ccccc2)sc1NC(=O)CSc1nnc(N)s1	inactive
CCC(=O)N1C(C(=O)NCc2ccc(OC)cc2)CSC1c1ccc(OC)cc1 (centres undefined)	inactive
CCOCCCNc1c(CC)c(C)c(C#N)c2nc3ccccc3n12	inactive
O=C(NCc1nnnn1-c1ccc(Cl)cc1)C1CC(=O)N(c2ccc(F)cc2)C1 (centres undefined)	inactive
CCn1c(=N)c(S(=O)(=O)c2ccccc2)cc2c(=O)n3ccccc3nc21	inactive
CC(=O)c1cc2c(ccc3ccccc32)oc1=O	inactive

SMILES	outcome
COCCNC(=S)N/N=C/c1ccc(-c2ccc([N+](=O)[O-])cc2)o1	inactive
COc1ccc(C2C3=C(CC(C)(C)CC3=O)N(C)C3=C2C(=O)CC(C)(C)C3)cc1	inactive
CCOc1ccc(-n2c(SCC(=O)Nc3nccs3)nnc2-c2ccoc2C)cc1	inactive
COCCNC(=O)c1cc2c(=O)n3cccc(C)c3nc2n(Cc2ccncc2)c1=N	inactive
O=C(c1cccc(Cl)c1)N1CCC(=O)N(C(COCc2ccccc2)Cc2ccccc2)CC1 (centres undefined)	inactive
CCOc1ccc2nc(NCCCNS(=O)(=O)c3ccc(F)cc3)c(C#N)cc2c1	inactive
Cc1cccn2c(=O)c3cc(C(=O)NCc4ccc(F)cc4)c(=N)n(CCCN4CCOCC4)c3nc12	inactive
Cc1c(O)ccc2cc(S(=O)(=O)c3ccccc3)c(=O)oc12	inactive
O=C(O)c1[nH]c2ccccc2c1C(c1cc(Br)ccc1O)c1c(C(=O)O)[nH]c2ccccc12	inactive
O=C(O)c1cccc(NC(=O)c2cn(-c3ccccc3)nc2-c2cccc(Br)c2)c1	inactive
O=C(CCCN1C(=O)CSc2ncccc21)N1CCN(Cc2ccccc2)CC1	inactive
CSc1ccc(Cn2c(C)c(C(=O)NCCC#N)sc2=O)cc1	inactive
CCNC(=O)c1cc2c(=O)n3cccc(C)c3nc2n(Cc2ccc(C)cc2)c1=N	inactive
Cc1cc(=O)oc2cc(OC(=O)c3cncc(Br)c3)ccc12	inactive
CCCCN(CCCC)CC(O)Cn1c2ccccc2c(=O)c2ccccc21 (centres undefined)	inactive
CC(=O)N=c1c(C#N)cc2c(=O)n3ccccc3nc2n1CCCOC(C)C	inactive
O=c1[nH]c(Nc2ccccc2Cl)cc2ccccc12	inactive
O=C(Cc1csc(-c2ccccc2)n1)NCc1ccccc1F	inactive
O=C(O)c1ccc(N/N=C/c2ccc(-c3ccccc3Cl)o2)cc1	inactive
